# TDP1 cell CPT = growth inhibition of DT40 Tdp1-/-;hTDP1 cells with camptothecin (screen for TDP1 inhibitors); chicken DT40 Tdp1-/-;hTDP1 cells + 20 nM CPT, ATP luminescence, 48 h; Potency, µM (doses to about 46.2 µM), without a hit: top-dose activity change, negative = growth inhibition, hits mostly inhibitors; 420,000 tested, 12% active; note: potency is the fitted concentration of half-maximal effect; % is set by controls: 0 for no effect and ±100 for the full control effect; nearly all actives have a fitted effect of over 55% in size
#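 Cell growth measured by CellTiter-Glo luminescence after a minimum 48 h, 37 C compound exposure with 20 nM CPT in Tdp1-knockout DT40 cells stably expressing hTDP1, seeded 400/well; qHTS titration format.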
# TGFb inhibitor = inhibitors of TGF-b signaling; AID 588855; 410,000 tested, 1.2% active; Potency, µM (series often up to 46.1 µM), without a hit: at the top dose activity, negative = inhibition, hits mostly inhibitors; HepG2 CAGA-GFP TGF-b/SMAD3 reporter, GFP fluorescence, 18 h; TGF-beta stimulated, 500 pg/mL final; note: potency is the fitted concentration of half-maximal effect; % is set by controls: 0 for no effect and ±100 for the full control effect; nearly all actives have a fitted effect of over 65% in size
#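 Inhibition was scored as loss of TGF-beta-induced (500 pg/mL final, 18 hours, 37 degrees C) GFP in HEPG2 cells carrying a CAGA-GFP reporter, in DMEM with 1% FBS. Well GFP was summed per cell; Activity was normalised to unstimulated and stimulated DMSO wells, then concentration-response fitting.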
# DT40 TDP1 no CPT = qHTS for Inhibitors of human tyrosyl-DNA phosphodiesterase 1 (TDP1): qHTS in cells in absence of CPT; Potency, µM (series often up to 46.2 µM), for the others: at the top dose activity change, negative = growth inhibition, hits mostly inhibitors; 420,000 tested, 15% active; DT40 Tdp1-/- hTDP1 cells, no CPT, ATP luminescence, 48 h; note: potency is the fitted concentration of half-maximal effect; % is set by controls: 0 for no effect and ±100 for the full control effect; nearly all actives have a fitted effect of over 55% in size
#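 Compound effects on proliferation are scored in DT40 Tdp1-/-;hTDP1 cells in the absence of CPT. ATP levels (CellTiter-Glo luminescence) are recorded after a ≥48 hr, 37 °C incubation.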
# IL-1B inflam inh = inhibitors of inflammasome signaling (IL-1 beta secretion) | activity change, % at 57.5 µM | 360,000 tested, 4.7% active | AID 743279 | THP-1 LPS/ATP IL-1B secretion, AlphaLISA, 16 h; hits give low values; in the data active = activity change below about -50%; inconclusive = mostly about -30% to -49%; note: % is set by controls: 0 for no effect and ±100 for the full control effect
#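 THP-1 cells pretreated 1 hr with compounds (up to 57.5 uM final), then stimulated with LPS (250 ng/mL final) plus ATP (1.25 mM final); secreted IL-1B measured by AlphaLISA after 16 hr, decreased signal indicating inhibition.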
# HepG2 viability = counter-screen for TGF-b inhibitors: cytotoxicity in HepG2 cells | HepG2 CAGA-GFP viability, ATP luminescence, 18 h | Potency, µM (titrated, usually from 46.1 µM), inactives show top-dose activity change, negative = cytotoxicity, hits mostly cytotoxic | 410,000 tested, 0.76% active; note: potency is the fitted concentration of half-maximal effect
#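 CellTiter-Glo luminescence gave cytotoxicity after 18 hours at 37 degrees C. The cells were HepG2 CAGA-GFP in 1% FBS DMEM, stimulated with 500 pg/mL TGF-beta after compound addition. %Activity was normalised to no-cell wells (complete cell-killing) and DMSO (no toxicity), and curves were fitted and classified.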
# TDP1 inh = TDP1 (human) enzyme inhibition; Q9NUW8; recombinant TDP1, AlphaScreen DNA substrate cleavage; Potency, µM (series often up to 130 µM), for the others: top-dose activity change, negative = inhibition, usual class: inhibitors; 350,000 tested, 0.28% active; AID 485290; note: potency is the fitted concentration of half-maximal effect; % is set by controls: 0 for no effect and ±100 for the full control effect; nearly all actives have a fitted effect of over 40% in size
# Target sequence (Q9NUW8 whole entry, looked up): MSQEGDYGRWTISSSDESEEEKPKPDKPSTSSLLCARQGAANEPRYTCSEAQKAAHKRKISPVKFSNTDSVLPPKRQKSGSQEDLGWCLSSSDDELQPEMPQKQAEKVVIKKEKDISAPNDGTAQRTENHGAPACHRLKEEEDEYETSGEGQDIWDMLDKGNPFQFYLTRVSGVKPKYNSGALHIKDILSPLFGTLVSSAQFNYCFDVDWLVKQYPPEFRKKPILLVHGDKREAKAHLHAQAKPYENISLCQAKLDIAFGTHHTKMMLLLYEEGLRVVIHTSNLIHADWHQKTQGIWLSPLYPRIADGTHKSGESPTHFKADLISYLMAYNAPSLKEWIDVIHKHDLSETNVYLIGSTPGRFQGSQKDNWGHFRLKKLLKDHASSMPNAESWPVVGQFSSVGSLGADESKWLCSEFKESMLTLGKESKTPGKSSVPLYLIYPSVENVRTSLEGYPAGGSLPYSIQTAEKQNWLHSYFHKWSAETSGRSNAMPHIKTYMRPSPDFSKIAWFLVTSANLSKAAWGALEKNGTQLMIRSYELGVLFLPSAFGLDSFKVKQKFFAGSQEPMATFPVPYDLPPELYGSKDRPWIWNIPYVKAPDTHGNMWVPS
#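 Signal: AlphaScreen proximity between streptavidin donor and anti-FITC acceptor beads on intact substrate. Reaction: Tdp1 1 nM, substrate 15 nM final, 5 min RT after 15 min compound preincubation.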
# Active calls of the source: *; ? = inconclusive; . = no result given; [ ] = remark or other dose. The list is not random: actives were taken first. Their share in the collection is about 19%. Unless noted, calls come from the whole dose curve; as a rule, active = well fitted curve in the direction sought with a large enough effect; inconclusive = small, poorly fitted or top-dose-only effect, or another doubt; inactive = no such curve, though single readings can be large; an effect the other way counts as inactive or inconclusive.
SMILES,TDP1 cell CPT,TGFb inhibitor,DT40 TDP1 no CPT,IL-1B inflam inh,HepG2 viability,TDP1 inh
Cc1onc(-c2ccccc2)c1C(=O)NNC(=S)NC(=O)/C=C/c1cccs1,16µM*,0%,23µM*,30,-16%,8%
Cc1cccc(C(=O)N2CCCCC2CCN2CCCCC2)c1 (centres undefined),3%,-14%,2%,.,2%,0%
CC(N)c1csc(NC(=O)c2cc(C(C)(C)C)nn2Cc2ccccc2)n1 (centres undefined),18µM*,22µM*,21µM*,-55*,-99%,.
CCOC(=O)c1c(NC(=O)/C=C/C(=O)O)sc(C)c1-c1ccc(C(C)(C)C)cc1,13µM*,?,21µM*,-106*,13µM*,10%
O=C1N[C@@H](Cc2c[nH]c3ccccc23)COC(=O)[C@H](Cc2ccc(F)cc2)C/C=C\C[C@@H]1CC(=O)N(CCO)Cc1ccccc1,?,?,?,-24,3%,3%
O=C(CS(=O)(=O)c1cccc2nsnc12)N1CCN(c2ccc(F)cc2)CC1,-28%,13%,?,.,4%,2%
O=C(O)C(=Cc1ccncc1)c1cccc2ccccc12,-4%,3%,-16%,9,-4%,.
Cc1ccc(N2C(=O)c3ccccc3C2Nc2cccnc2)nc1 (centres undefined),15µM*,6%,26µM*,12,-8%,-3%
COc1cc(C)ccc1OCCSc1nc2ccc(NC(C)=O)cc2s1,?,-1%,21µM*,.,-29%,3%
Cc1ccc2cc(/C=C3\N=C(c4ccccc4)OC3=O)c(N3CCOCC3)nc2c1,?,?,18µM*,15,-1%,2%
CC1(C)CC(=O)C=C(c2ccc(Oc3ccccc3)cc2)C1=O,?,-11%,?,-13,-32%,.
O=C1NC(Cc2ccccc2)c2nc3cc(F)ccc3c(=O)n2-c2ccc(Cl)cc21 (centres undefined),.,.,.,.,.,0%
O=C1C=CC(=Nc2ccc3c(c2)Cc2ccccc2-3)O1,7%,5%,9%,-6,-1%,.
C#CCOCCOCCOCCNc1nc(N2CCN(C(=O)CCCCCCCCCCNC(=O)[C@@H](CCSC)n3cc(CCO)nn3)CC2)nc(N2CCN(C(=O)CCCCCCCCCCNC(=O)[C@H](CO)n3cc(CCCCCN)nn3)CC2)n1,?,?,?,-82*,-29%,5%
COCc1ccc(C(=O)NC2CC(C)(C)Cc3c2cnn3-c2ccc(OC)cc2)o1 (centres undefined),6%,-1%,?,-18,2%,4%
O=C(CCc1ccc(S(=O)(=O)N2CCOCC2)cc1)N/N=C/c1ccc(O)c(O)c1O,?,-10%,?,0,-15%,-8%
Cc1ccnc2c(N)cccc12,?,-8%,13µM*,.,-22%,.
CCOC(=O)[C@H]1[C@H]2COc3ccc(Cl)cc3[C@@H]2N2C(=O)c3cc(OC)ccc3NC(=O)[C@@]12C,?,5%,23µM*,-27,-4%,0%
CC(C)Cn1c(N)c(C(=O)COC(=O)c2cc(-c3ccccc3)nc3ccccc23)c(=O)n(C)c1=O,21µM*,1%,16µM*,9,0%,7%
O=C1CCc2cc(S(=O)(=O)Nc3ccc(-c4ccccc4)cc3)ccc2N1,.,.,.,.,.,3%
O=S(=O)(c1ccc(Cl)cc1)N1CN(CC2CCCO2)c2nc3ccccc3nc21 (centres undefined),?,3%,-17%,-19,-5%,4%
CCn1nnc2cc(C(=O)Nc3cccc(C)c3C)ccc21,10µM*,2%,15µM*,.,-23%,5%
Cc1ccc(N(C(=O)CCCC(=O)Nc2ccccn2)C(C(=O)NC2CCCC2)c2ccc(O)cc2)cc1C (centres undefined),?,?,?,-75*,0%,3%
Cc1ccccc1-n1c(C)nnc1SCC(=O)NCC1CCCO1 (centres undefined),-1%,9%,5%,31,1%,2%
COc1ccc(OC)c(CCNC(=O)c2ccc3c(c2)N(Cc2ccccc2)CCS3)c1,23µM*,8%,16µM*,2,-4%,7%
SMILES,TDP1 cell CPT,TGFb inhibitor,DT40 TDP1 no CPT,IL-1B inflam inh,HepG2 viability,TDP1 inh
COc1ccc(CN2COc3ccc4c(C)cc(=O)oc4c3C2)cc1,.,10%,.,.,4%,0%
COc1ccc(CCN(Cc2cccs2)S(=O)(=O)c2ccc(S(=O)(=O)N3CCCCCC3)cc2)cc1OC,?,-14%,9.2µM*,6,1%,2%
Cc1ccc(N2CCC(N3CCN(C)C(CCO)C3)CC2)cc1 (centres undefined),16%,1%,-4%,8,-13%,3%
C=C1NC(=O)c2cc(CN(C)c3ccc(C(=O)N[C@@H](CCC(=O)O)C(=O)O)s3)ccc2N1,.,.,.,.,.,-4%
CCCCN(Cc1nc2ccccc2c(=O)[nH]1)C(=O)COc1ccc(F)cc1Cl,18µM*,1%,15µM*,17,1%,-11%
COc1ccc(Nc2nc(N)c([N+](=O)[O-])c(NCc3ccccc3)n2)cc1,?,-16%,16µM*,36,-23%,5%
COc1ccc(C(=O)N/N=C/c2ccc(SC)cc2)cc1,-14%,4%,-18%,-7,7%,1%
CS(=O)(=O)c1ccc2nc(NC(=O)c3ccc(Cn4cc(Br)cn4)o3)sc2c1,-15%,?,-4%,12,-28%,2%
O=C1CN(/N=C/c2ccc(-c3ccc([N+](=O)[O-])cc3)o2)C(=O)N1,?,.,?,.,.,-12%
COc1ccccc1NC(=O)CN1CCN(CC(=O)Nc2ccc(S(N)(=O)=O)cc2)CC1,?,-6%,13µM*,17,-1%,.
CCn1c2ccccc2c2cc(/C=N/n3cnnc3)ccc21,18µM*,?,-30%,-59*,-70%,3%
COC(=O)c1cccc(CN2C(=O)C(C)Oc3ccc(C)cc32)c1 (centres undefined),21µM*,-3%,21µM*,2,-2%,.
Cc1ccc(OCC(=O)NNC(=O)c2ccc(-n3cncn3)c([N+](=O)[O-])c2)cc1,-8%,0%,?,3,0%,0%
COc1cc(OC)c(OC)cc1CNCCCSc1nnnn1C,-2%,-4%,-9%,.,4%,-1%
CCc1ccc2nc(/N=C(\N)NC(=O)c3ccccc3)nc(C)c2c1,?,-2%,16µM*,-15,-40%,2%

# Screens deposited in PubChem BioAssay by National Center for Advancing Translational Sciences (NCATS).
